The values that follow come from the supplement of paper PMC13380429.

For assay [1], the system named is Vero E6 infected with SARS-CoV-2. Kind of assay: morphology score (similarity to uninfected cells); higher = more like uninfected cells. To be noted: 24 h.
For assay [2] the test system is unchanged. Kind of assay: SARS-CoV-2 infection rate relative to infected DMSO; higher = more infection, active = 60 or less. To be noted: 24 h.

Consider `CCn1cc(-c2ccnc3[nH]c(-c4cccc(CN(C)C)c4)cc23)c(-c2ccc(NC(=O)N(C)C)cc2)n1` (0.833333 µM), for which the morphology score in assay [1] is -0.185. For the same compound, the SARS-CoV-2 infection rate in assay [2] was 106% (inactive).
In the case of `CCN(CC)CCNC(=O)c1cc(Br)c(N)cc1OC` [bromopride] (10 µM), the morphology score in assay [1] is -0.115. Besides, in assay [2], the SARS-CoV-2 infection rate was 116% (inactive).
For `C=CC(=O)O` [acrylate] (10 µM), in that order: -0.0871 and 109% (inactive).
For `COc1cc(N2CCC(N3CCN(C)CC3)CC2)ccc1Nc1ncnc(Nc2ccccc2S(=O)(=O)C(C)C)n1` (0.833333 µM), in that order: -0.0307 and 71% (inactive).
The corresponding values for `CO/N=C(\C(=O)N[C@@H]1C(=O)N2C(C(=O)O)=C(COC(N)=O)CS[C@H]12)c1ccco1` (10 µM) are 0.0841 and 98.5% (inactive).
As to `CC(C(=O)O)c1ccc2c(c1)CC(=O)c1ccccc1S2` (configuration not stated) [zaltoprofen] (10 µM), the morphology score in assay [1] was found to be 0.241. Besides, in assay [2], the SARS-CoV-2 infection rate is 104% (inactive).
For `C[C@]12CC[C@H](O)CC1=CC[C@@H]1[C@@H]2CC[C@]2(C)C(n3cnc4ccccc43)=CC[C@@H]12` [galeterone] (0.833333 µM), in that order: -0.052 and 113% (inactive).
As for `OCc1ccccc1O[C@@H]1O[C@H](CO)[C@@H](O)[C@H](O)[C@H]1O` [salicin] (10 µM), the morphology score in assay [1] stood at 0.153. In addition, the SARS-CoV-2 infection rate in assay [2] is 99% (inactive).
For `O=C(OCCOCCO)c1ccccc1Nc1cccc(C(F)(F)F)c1` [etofenamate] (10 µM), in that order: -0.0601 and 112% (inactive).
The corresponding values for `c1coc(CNc2ncnc3[nH]cnc23)c1` [kinetin] (10 µM) are 0.0735 and 104% (inactive).
For `CCN(CC)CCOC(=O)C1(C2CCCCC2)CCCCC1` [dicycloverine] (10 µM), in that order: 0.311 and 90% (inactive).
For `CCOc1nc2cccc(C(=O)OCc3oc(=O)oc3C)c2n1Cc1ccc(-c2ccccc2-c2noc(=O)[nH]2)cc1` [azilsartan-medoxomil] (10 µM), in assay [1], the morphology score is -0.168. Moreover, in assay [2], the SARS-CoV-2 infection rate is 116% (inactive).
For the compound `O=c1ccn([C@@H]2O[C@H](COP(=O)(O)OP(=O)(O)OP(=O)(O)O)[C@@H](O)[C@H]2O)c(=O)[nH]1` (10 µM), the morphology score in assay [1] turned out to be 0.267. Further, the SARS-CoV-2 infection rate in assay [2] is 97% (inactive).
The corresponding values for `CC(C)(C(=O)O)c1ccc(C(O)CCCN2CCC(C(O)(c3ccccc3)c3ccccc3)CC2)cc1` (configuration not stated) [fexofenadine] (10 µM) are -0.361 and 122% (inactive).
The corresponding values for `Cc1nnc(C(C)C)n1C1C[C@H]2CC[C@@H](C1)N2CC[C@H](NC(=O)C1CCC(F)(F)CC1)c1ccccc1` (stereo in doubt) [maraviroc] (10 µM) are 0.145 and 112% (inactive).
For `CCOC1O[C@H]([C@@H](COCc2ccccc2)OCc2ccccc2)[C@H](OCc2ccccc2)[C@H]1O` (some centres not stated) [tribenoside] (10 µM), in that order: -0.0493 and 102% (inactive).
In assay [1], `CC(=O)c1ccc2c(c1)C(=O)C1(CC1)O2` [spizofurone] (10 µM) displayed a morphology score of -0.0677. In assay [2], the SARS-CoV-2 infection rate was 112% (inactive).
On to `Nc1ncnc2c1c(-c1ccc(Oc3ccccc3)cc1)nn2C1CCCC1` (10 µM), for which, in assay [1], the morphology score was -0.00746. Further, in assay [2], the SARS-CoV-2 infection rate was 122% (inactive).
For `O=C(N/N=C/c1ccc(O)c(O)c1)c1cc2ccccc2cc1O` [dynasore] (10 µM), in that order: -0.107 and 108% (inactive).
The corresponding values for `O=C(O)[C@H](Cc1c[nH]c2ccccc12)N1C(=O)c2ccccc2C1=O` (10 µM) are -0.0791 and 115% (inactive).
For `O=C(/C=C/c1ccc2ccccc2n1)c1ccncc1` (0.833333 µM), in that order: 0.0453 and 104% (inactive).
